Sampled rows, rich in hits. Any-hit rate of the full collection: about 1.6%.
KCNQ2 inh – blocks the rat KCNQ2 potassium channel. CHO-K1 KCNQ2, FluxOR thallium flux, 20 min; active compounds read low. 1.1% of 310,000 active. B-score at 10 µM;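 active = fluorescence ratio B-score at most minus 3 library SDs, with starting brightness B-score within 2 library SDs, cut at about -5.5 in these data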
Target sequence (O88943 whole entry, looked up): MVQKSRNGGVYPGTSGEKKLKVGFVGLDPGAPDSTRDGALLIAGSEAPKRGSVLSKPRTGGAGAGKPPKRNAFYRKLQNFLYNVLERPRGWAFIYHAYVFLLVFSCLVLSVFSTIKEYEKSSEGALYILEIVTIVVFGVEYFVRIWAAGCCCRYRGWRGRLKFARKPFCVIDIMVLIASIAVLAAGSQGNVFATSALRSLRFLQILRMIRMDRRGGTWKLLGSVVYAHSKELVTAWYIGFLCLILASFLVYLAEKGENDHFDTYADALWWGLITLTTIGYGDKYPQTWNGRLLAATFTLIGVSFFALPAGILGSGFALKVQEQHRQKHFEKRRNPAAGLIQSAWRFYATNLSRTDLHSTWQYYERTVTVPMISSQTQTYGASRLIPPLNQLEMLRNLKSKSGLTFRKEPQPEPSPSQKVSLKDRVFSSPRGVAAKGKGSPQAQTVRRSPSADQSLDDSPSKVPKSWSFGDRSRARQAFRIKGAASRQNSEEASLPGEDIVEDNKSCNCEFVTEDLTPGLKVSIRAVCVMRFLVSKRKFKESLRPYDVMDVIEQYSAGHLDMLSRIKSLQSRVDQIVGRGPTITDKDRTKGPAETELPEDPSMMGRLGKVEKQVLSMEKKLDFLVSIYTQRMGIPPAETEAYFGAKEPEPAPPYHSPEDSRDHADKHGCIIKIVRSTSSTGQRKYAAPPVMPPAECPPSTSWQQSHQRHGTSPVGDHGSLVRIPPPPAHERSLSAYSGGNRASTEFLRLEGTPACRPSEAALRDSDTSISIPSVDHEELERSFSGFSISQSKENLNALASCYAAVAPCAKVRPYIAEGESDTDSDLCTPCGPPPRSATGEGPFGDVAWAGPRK
KCNQ2 enhance – KCNQ2 (rat) channel potentiation. B-score at 10 µM. CHO-K1 KCNQ2, FluxOR thallium flux fluorescence; active compounds read high. O88943. 0.54% of 310,000 active;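 active = fluorescence ratio B-score at least 3 SD of library B-scores, with initial fluorescence B-score within 3 of them, cut at about 5.3 in these data; same plate scores as AID 2156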;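 note: B-score of peak minus minimum over baseline fluorescence ratio after K+ and Tl+ stimulus; positive B-score means potentiation of KCNQ2 with more thallium influx and brighter signal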
Kir21 conf inh – confirmation of mouse Kir2.1 potassium channel inhibitors; shares compounds with KCNQ2 enhance; AID 2032; Kir2.1-expressing cells, FluxOR thallium flux fluorescence; active compounds read low; Tl flux remaining, % of negative control (active compounds read low), % at 10 µM; 41% of 2,300 active;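 active = Primary-screen hit whose thallium flux fell at least 3 control SD below untreated wells in both duplicates, with normal baseline fluorescence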;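 note: 0% = blank wells without stimulus and 100% = stimulated no-compound controls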
HEK293 Tl flux – counter-screen for Kir2.1 inhibitors: effect in parental HEK293 cells | shares compounds with KCNQ2 enhance | FluxOR signal as % of negative control (100 = no effect), % at 10 µM | 19% of 2,300 active | FluxOR thallium flux fluorescence; 0% = unstimulated blank wells;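 active = dye signal at least 3 control SD above or below untreated wells in both duplicates, raw fluorescence within 3, either direction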;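 note: percent is based on the flux ratio of peak minus minimum fluorescence over baseline F0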
CHO-K1 Tl ctr – parental CHO-K1 activity in KCNQ2 potentiator counter-screen; AID 2282; parental CHO-K1 cells, FluxOR thallium flux fluorescence; zero = vehicle mean+3SD, 100% = vehicle-minus-blank window; 43% of 1,200 active; activity increase over 3SD of controls, % at 10 µM; shares compounds with KCNQ2 enhance;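 active = signal rise of at least 3 SD above the untreated control mean, in both duplicate wells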;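 note: counter screen of KCNQ2 potentiator hits so any rise reflects channel-independent effects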
KCNQ1 sel pot – selectivity of KCNQ2 potentiators: effect on human KCNQ1; 28% of 1,200 active; shares compounds with KCNQ2 enhance; CHO KCNQ1 stable, FluxOR thallium flux fluorescence; beyond 3SD, as % of vehicle-control signal; activation over 3SD threshold, % at 10 µM;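 active = fluorescence ratio rise of at least 3 SD of vehicle wells above their mean, in both replicate wells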;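 note: 0% = vehicle mean plus 3 SD and 100% = vehicle minus unstimulated blank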
KCNQ2 pot confirm – confirmation of rat KCNQ2 potassium channel potentiators; shares compounds with KCNQ2 enhance; CHO-KCNQ2 cells, FluxOR thallium flux fluorescence; potentiation, less the hit threshold, % at 10 µM; 68% of 1,200 active;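 active = fluorescence ratio rising 3 SD or more over the vehicle control mean in both replicates, plus primary screen hit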;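 note: peak minus minimum thallium fluorescence divided by baseline after K/Tl stimulus; 0% = vehicle mean plus 3 SD and 100% = vehicle minus unstimulated blank difference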
Kir21 spec – selectivity of KCNQ2 potentiators: effect on mouse Kir2.1. activity over 3SD threshold, % at 10 µM. 2% of 1,200 active. HEK293 Kir2.1, FluxOR thallium flux fluorescence. shares compounds with KCNQ2 enhance;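 active = fluorescence ratio rise of at least 3 SD above the vehicle-control mean, seen in both replicates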;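 note: 0% = vehicle mean plus 3 SD and 100% = vehicle minus no-stimulus blank window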
KCNQ2 W236L pot – rat KCNQ2 W236L mutant potentiation by KCNQ2 potentiators. shares compounds with KCNQ2 enhance. CHO KCNQ2-W236L, automated patch clamp current. current increase over 3SD of negative controls (%), active compounds read high, % at 25 µM. 10% of 940 active. AID 2558;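 active = current increase at least 3 SD of the untreated controls above them in both duplicate recordings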
Starred values were filed as active, the others as inactive; i = inactive; . = not tested or not shown.

SMILES	KCNQ2 inh	KCNQ2 enhance	Kir21 conf inh	HEK293 Tl flux	others
O=C(COc1ccc2ccccc2c1)NNC(=O)Nc1ccccc1F	i	.	.	.
Cc1cccc(CCNC(=O)COc2cc(=O)n(C)c3ccccc23)c1	i	.	.	.
Cc1ccc(C)c(Cn2c3ccccc3c3cnn(CC(=O)NCCCN4CCCCC4)c(=O)c32)c1	i	0.21	60.5%*	i
CCc1nn(C(CC)C(=O)NCCCN2CC(C)CC(C)C2)c(=O)c2cc3oc(C)cc3n12 (centres undefined)	i	.	.	.
CSCc1ccc(C(=O)N2CCCC(Nc3ccc4c(c3)OCCO4)C2)o1 (centres undefined)	i	0.77	.	.
CCSc1nnc(NC(=O)c2nc(S(=O)(=O)Cc3ccc(F)cc3)ncc2Cl)s1	i	10.3*	.	.	CHO-K1 Tl ctr=-21.3;KCNQ1 sel pot=-15.7;KCNQ2 pot confirm=49.2*;Kir21 spec=-65.1;KCNQ2 W236L pot=11.3%*
N#Cc1nc(Cc2cccc3ccccc23)oc1NCCCN1CCOCC1	i	.	52.0%*	i
Cc1ccc(C(=O)NC2CCS(=O)(=O)C2)cc1S(=O)(=O)N1CCCCCC1 (centres undefined)	i	.	.	.
CCOC(=O)c1sc(=S)n(-c2ccccc2)c1NC(C)=O	i	7.47*	.	.	CHO-K1 Tl ctr=34.6*;KCNQ1 sel pot=3.6*;KCNQ2 pot confirm=7.8*;Kir21 spec=-60.9;KCNQ2 W236L pot=i
CN(CC(=O)NCCc1ccc(F)cc1)Cc1cccc(Cl)c1	i	.	45.0%*	i
COc1ccccc1-n1cc(C(=O)N2CCCC(CO)(Cc3ccccc3C)C2)cn1 (centres undefined)	i	.	.	.
COc1ccccc1CN=C1Nc2ccccc2CS1	i	.	58.5%*	i
CCC(=O)N(CC)c1nc(-c2ccc(OC)cc2)cs1	i	2.58	i	i
CC1CC(C)CN(C(=O)c2cc(-c3ccncc3)nc3ccccc23)C1 (centres undefined)	i	.	.	.
CC(CC(=O)NCc1ccc(Cl)cc1)c1ccccc1 (centres undefined)	i	5.91*	i	i	CHO-K1 Tl ctr=-6.6;KCNQ1 sel pot=-23.0;KCNQ2 pot confirm=-2.0;Kir21 spec=-48.0;KCNQ2 W236L pot=i
COc1cccc(-c2cc3nc(-c4ccccc4)cc(N4CCCC(O)C4)n3n2)c1 (centres undefined)	i	.	.	.
C[C@H](NC(=O)c1ccco1)C(=O)NCCc1ccc(S(N)(=O)=O)cc1	i	.	.	.
CC(=O)C1=C(C)NC(SCC(=O)c2ccc(Cl)cc2)=C(C#N)C1c1ccco1 (centres undefined)	i	11.6*	i	i	CHO-K1 Tl ctr=-20.7;KCNQ1 sel pot=16.9*;KCNQ2 pot confirm=-23.8;Kir21 spec=-37.4
CCCN1CCN(CCCNC(=O)c2ccc3c(=O)n(CCc4ccccc4)c(=O)[nH]c3c2)CC1	i	.	.	.
Cc1ccc(S(=O)(=O)Nc2cccc3cccnc23)cc1	i	.	.	.
CC(C)(C)c1ccc(NC(=O)C2CCCN(c3cnccn3)C2)cc1 (centres undefined)	i	.	.	.
Cn1ncc(Cl)c1C(=O)N/N=C/c1ccccn1	i	.	.	.
Cc1ccc(Nc2cc(C)nc3ccc(C)cc23)cc1	i	0.17	48.5%*	i
O=C(CCc1nnc2ccc(N3CCC4(CC3)OCCO4)nn12)NCc1ccc(F)cc1	i	.	.	.
COc1ccccc1C1=NOC(C)(c2sc(-c3ccc(Cl)cc3)nc2C)C1 (centres undefined)	i	.	.	.
SMILES	KCNQ2 inh	KCNQ2 enhance	Kir21 conf inh	HEK293 Tl flux	others
Cc1cc(Cl)c2oc(C(=O)N3CCN(c4cccc(C)n4)CC3)c(C)c2c1	i	.	.	.
O=C(Cc1ccccc1)N/N=C/c1cc(Br)cc(Cl)c1O	i	6.06*	i	i	CHO-K1 Tl ctr=4.8*;KCNQ1 sel pot=-19.9;KCNQ2 pot confirm=19.9*;Kir21 spec=-33.7;KCNQ2 W236L pot=24.8%*
Cc1ccc(SCCNC(=S)Nc2ccc(C)c(C)c2)cc1	i	10.4*	i	72.5%*	CHO-K1 Tl ctr=1.9*;KCNQ1 sel pot=15.9*;KCNQ2 pot confirm=-2.2;Kir21 spec=-31.8;KCNQ2 W236L pot=i
COc1ccc(C=O)cc1OC(=O)N1CCOCC1	i	.	.	.
Cc1ccc(-c2cccc(C(=O)NCc3ccccc3)n2)c2ccccc12	i	.	.	.
COc1ccc(S(=O)(=O)N2CCCC2)cc1OC	i	0.02	.	.
CN(C)C(=O)c1nc2ccc(Cl)cn2c1CNCc1ccccc1OC(F)(F)F	i	0.05	.	.
COc1ccc(C(=O)CN2Cc3ccccc3C2=N)cc1	i	0.08	24.0%*	i
S=C(NCCc1ccc(Cl)cc1)NCc1ccccc1	i	.	i	i
O=C(NC1=NCCS1)c1cc(-c2cccc(Br)c2)nc2ccccc12	i	.	.	.
CCCOc1ccc(C(=O)NC2CCSc3ccccc32)cc1 (centres undefined)	i	.	.	.
Cc1ccc(NC(=S)NCc2ccc(Cl)cc2)c(C)c1	i	5.09	.	.
COc1ccc(OC)c(NC(=O)C(=O)NNC(=O)COc2ccc(Br)cc2C)c1	i	17.2*	i	349.5%*	CHO-K1 Tl ctr=-8.3;KCNQ1 sel pot=12.0*;KCNQ2 pot confirm=68.0*;Kir21 spec=-14.7;KCNQ2 W236L pot=i
CCC(NC(=S)NC1CCCCC1)c1ccccc1 (centres undefined)	i	11.8*	.	.	CHO-K1 Tl ctr=-8.7;KCNQ1 sel pot=-1.2;KCNQ2 pot confirm=28.3*;Kir21 spec=-58.9;KCNQ2 W236L pot=i
COc1cc(OC)c2c(-c3ccccc3)cc(=O)oc2c1C(CCN1CCCC(C)C1)c1ccc(N(C)C)cc1 (centres undefined)	i	.	.	.
COCCN(C(=O)COC(=O)c1ccc(C=O)cc1)c1c(N)n(Cc2ccccc2)c(=O)[nH]c1=O	i	.	.	.
CC(C)Cn1c(=O)c(C(=O)NCc2ccccn2)c(O)c2ccccc21	i	15*	i	i	CHO-K1 Tl ctr=-15.5;KCNQ1 sel pot=-13.7;KCNQ2 pot confirm=-13.0;Kir21 spec=-27.0
Cc1ccc(-c2csc(NC(=O)CCNC(=O)c3ccco3)n2)cc1	i	.	.	.
CCC(C)NCCOCCOc1ccccc1-c1ccccc1 (centres undefined)	i	.	44.5%*	i
CC(C)Oc1ccc(C(CCN)C2CCCCC2)cc1 (centres undefined)	i	.	43.5%*	65.0%*
O=C(O)CCC(=O)Nc1ccc2c(c1)Cc1cc(NC(=O)CCC(=O)O)ccc1-2	i	0.23	.	.
CCOC(=O)c1cccc(NC(=O)CSc2nnc(COc3ccccc3)n2CC)c1	i	.	.	.
COc1cc(Cl)ccc1OCc1cc(C(=O)NCc2cc(C(C)C)no2)no1	i	2.39	.	.
Oc1ccccc1C1=Nc2ccccc2N=C(c2cccs2)C1	i	.	.	.

Bioassay records (PubChem)
